Laboratory results from PubChem BioAssay (NCATS).
Values joined by “and” are separate entries in the source; they are usually repeats but may differ in a detail not shown here. Identical values can stand only once. Inconclusive results are not listed. Entries that show only a call come without a potency. Unmarked numbers belong to inactive results. Active and inactive are the calls of the source. The call rests on the fitted dose curve; in most records, active means well fitted curve in the direction sought with a large enough effect; inconclusive means small, poorly fitted or top-dose-only effect, or another doubt; inactive means no such curve, though single readings can be large; an effect the other way counts as inactive or inconclusive.

Key:
[1] = target: Cellular tumor antigen p53 (Homo sapiens) (UniProt P04637); test: Primary qHTS for small molecule compounds that upregulate eGFP-tagged delta133p53alpha (in N-terminal) cells. (AID 2060322); conditions: NCI-H358 eGFP-delta133p53alpha fluorescence, 24 h; activation: active compounds read high; further: nearly all actives have a fitted effect of over 75% in size; further: potency means the concentration at half of the fitted maximal effect;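 on activation: cells pre-induced with doxycycline then dosed without doxycycline; series mostly up to about 56 µM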
Method in brief: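 NCI-H358 cells pre-induced 24 h with 10 ng/ml doxycycline for eGFP-delta133p53alpha, plated dox-free and exposed 24 h at 37C to titrated compounds. Fixed, Hoechst-stained; gated GFP peak intensity by laser scanning cytometry, normalized to DMSO (0%) and 57.5 uM 5-azacytidine (100%).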

[2] = target: Aldehyde dehydrogenase, mitochondrial (Homo sapiens) (UniProt P05091); test: qHTS for Inhibitors of the Aldehyde Dehydrogenase Family (ALDH2) Primary screen (AID 2061308); further: nearly all actives have a fitted effect of over 55% in size
[3] = target: Retinaldehyde dehydrogenase 3 (Homo sapiens) (UniProt P47895); test: qHTS for Inhibitors of the Aldehyde Dehydrogenase Family (ALDH1A3) Primary screen (AID 2061315)

Sequence of Cellular tumor antigen p53 (Homo sapiens) (P04637 whole entry, looked up): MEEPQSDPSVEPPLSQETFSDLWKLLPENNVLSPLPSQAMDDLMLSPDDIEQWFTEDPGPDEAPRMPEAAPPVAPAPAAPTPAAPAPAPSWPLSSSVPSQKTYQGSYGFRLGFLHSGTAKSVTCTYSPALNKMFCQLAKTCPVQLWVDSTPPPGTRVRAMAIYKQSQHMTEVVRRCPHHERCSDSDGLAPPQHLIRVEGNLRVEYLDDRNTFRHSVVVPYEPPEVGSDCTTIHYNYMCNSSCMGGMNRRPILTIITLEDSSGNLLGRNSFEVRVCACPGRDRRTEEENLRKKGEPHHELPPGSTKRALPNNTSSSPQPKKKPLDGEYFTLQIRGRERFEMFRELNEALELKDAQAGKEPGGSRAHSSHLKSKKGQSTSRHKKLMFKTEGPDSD

SMILES	activation [1]	Potency [2]	Potency [3]	Potency [1]
OC[C@@]1(O)CO[C@H](OC[C@H]2O[C@@H](OCCc3ccccc3)[C@H](O)[C@@H](O)[C@@H]2O)[C@@H]1O	-10.7%	inactive	inactive	
CC(=O)OC(C)(C)/C=C/C(=O)C(C)(O)C1C(O)CC2(C)C3CC=C(C(C)(C)C(=O)O)C(CC(=O)O)C3(C)C(=O)CC12C (stereo not drawn)	-3.82%	inactive	inactive	
COC(=O)C1=CO[C@@H](O[C@@H]2O[C@H](CO)[C@@H](O)[C@H](O)[C@H]2O)[C@@H]2C(COC(C)=O)=C[C@H](O)[C@H]12	-14.5%	inactive	inactive	
COc1c(CCC(=O)O)cccc1O[C@@H]1O[C@H](CO)[C@@H](O)[C@H](O)[C@H]1O	-4.58%	inactive	inactive	
COc1ccc2c(c1)C[C@H](C(=O)Nc1ccc(-c3cn[nH]c3)cc1OCCN(C)C)CO2	-0.893%	inactive	inactive	
C=C(CO)C12OC1C1(C)C(=CC2=O)C(O)C(O)CC1C (stereo not drawn)	17.9%	inactive	inactive	
O=C(O)CCc1cccc(O)c1O[C@@H]1O[C@H](CO)[C@@H](O)[C@H](O)[C@H]1O	0%	inactive	inactive	
CCC(=O)N[C@@H]1Cc2ccccc2[C@H](c2ccccc2)C1	-0.333%	inactive	inactive	
O=C(Nc1ccccc1C(=O)Nc1ccc(CCO)cc1)c1ccc([N+](=O)[O-])cc1	-29.5%	inactive	inactive	
CC(CCC1(O)OC2CC3C4CCC5CC(O[C@@H]6O[C@H](CO)[C@@H](O)[C@H](O)[C@H]6O[C@@H]6OC[C@@H](O)[C@H](O)[C@H]6O)C(O)CC5(C)C4CCC3(C)C2C1C)CO[C@@H]1O[C@H](CO)[C@@H](O)[C@H](O)[C@H]1O (stereo partly drawn)	-5.36%	inactive	inactive	
C[C@@H]1O[C@@H](O[C@H]2[C@@H]3C=CO[C@@H](O[C@@H]4O[C@H](CO)[C@@H](O)[C@H](O)[C@H]4O)[C@@H]3[C@@]3(CO)O[C@@H]23)[C@H](OC(=O)/C=C/c2ccc(O)cc2)[C@H](O)[C@H]1O	6.87%	inactive	inactive	
C/C(=C\CCC(C)CCO)C(=O)O[C@@H]1[C@@H](O)[C@H](OC2OC=C(C(=O)O)C3CCC(C)(O)C23)O[C@H](CO)[C@H]1O (stereo partly drawn)	13.4%	inactive	inactive	
CC12CCC(OC3OC(CO)C(O)C(OC4OC(CO)C(O)C(O)C4O)C3O)CC1=CCC1C2CCC2(C)/C(=C3/COC(=O)C3)CCC12O (stereo not drawn)	-13%	inactive	inactive	
CC1CCC2(C(=O)O)CCC3(C)C(=CCC4C5(C)C[C@@H](O)[C@@H](O)C(C)(CO)C5CCC43C)C2C1(C)O (stereo partly drawn)	11.6%	inactive	inactive	
COC(=O)[C@H](O)[C@H]1C(C)(C)[C@H](OC(=O)C(C)C)[C@@]2(O)C(=O)[C@]1(C)C1CC[C@]3(C)C(CC(=O)O[C@H]3c3ccoc3)[C@]13O[C@@H]32 (stereo partly drawn)	6.11%	inactive	inactive	
CC1(C)CC[C@]2(C(=O)O)CC[C@]3(C)C(=CCC4[C@@]5(C)CC[C@H](O[C@@H]6O[C@H](C(=O)O)[C@@H](O)[C@H](O)[C@H]6O)C(C)(CO)C5CC[C@]43C)C2C1 (stereo partly drawn)	12.2%	inactive	inactive	
CC(C)(C)c1ccc(C(=O)Nc2cc(Cl)c(Br)cc2C(=O)O)cc1	-3.67%	inactive	inactive	
C[C@H](NC(=O)C(C)(C)Oc1ccc(C(F)(F)F)cn1)[C@@H](Cc1ccc(Cl)cc1)c1cccc(C#N)c1	5.36%	inactive	inactive	
COc1cc(/C=C/C(=O)O[C@@H]2C[C@@](O)(C(=O)O)C[C@@H](O)[C@@H]2O)ccc1O	-1.53%	inactive	inactive	
Cc1ncc([N+](=O)[O-])n1C[C@H](O)CN1CCOCC1	2.33%	inactive	inactive	
Cc1cc2nc(NCCCO)n(CC(=O)c3cc(C(C)(C)C)c(O)c(C(C)(C)C)c3)c2cc1C	5%	inactive	inactive	
CCN(CCN(C)C)C(=O)CNCc1cc(C(N)=O)ccn1	-3.67%	inactive	inactive	
CO[C@@H]1[C@]2(O)C(=O)N3/C=C\C(C)(C)c4[nH]c5ccccc5c4/C=C\3C(=O)N2[C@]23[C@H](CO)C(C)(C)N2c2ccccc2[C@]13O	8.4%	inactive	inactive	
Cc1[nH]c2ccccc2c1CCNC(=O)c1ccccc1F	-0.477%	inactive	inactive	
COc1c(O)cc2c(c1O)[C@@H]1O[C@H](CO)[C@@H](O)[C@H](O)[C@H]1OC2=O	18% and -2.68%	inactive	inactive	
CC1(C)C2CCC(CO[C@@H]3O[C@H](CO[C@@H]4OC[C@](O)(CO)[C@H]4O)[C@@H](O)[C@H](O)[C@H]3O)C1C2 (stereo partly drawn)	-5.34%	inactive	inactive	

SMILES	activation [1]	Potency [2]	Potency [3]	Potency [1]
C[C@H]1CC[C@@]2(OC1)O[C@H]1CC3C4CC[C@H]5C[C@@H](O)CC[C@]5(C)C4CC(=O)[C@]3(C)[C@H]1[C@@H]2C (stereo partly drawn)	25.9%	inactive	inactive	
COc1cc(/C=C/c2ccccc2)c(C(=O)O)c(O)c1CC=C(C)C	-9.82%	inactive	inactive	
COC(=O)CCC1(C)C(C(C)(C)O)C(O)CC2(C)Oc3c(C)c4c(c(OC)c3CC21)C(=O)OC4 (stereo not drawn)	-3.82%	inactive	inactive	
c1cc(-c2cc(C3CCNCC3)[nH]n2)ccn1	1.79%	inactive	inactive	
CC1(C)CC[C@]2(C(=O)O)[C@H](O)C[C@]3(C)C(=CCC4[C@@]5(C)CC[C@H](O[C@@H]6O[C@H](CO[C@@H]7OC[C@H](O)[C@H](O)[C@H]7O[C@@H]7OC[C@@H](O)[C@H](O)[C@H]7O)[C@@H](O)[C@H](O)[C@H]6O[C@@H]6O[C@H](CO)[C@@H](O)[C@H](O)[C@H]6O)C(C)(C)C5CC[C@]43C)[C@@H]2C1 (stereo partly drawn)	-17.6%	inactive	inactive	
Cc1ncc(CCCN(C)C)cc1Nc1ncc2c(n1)-c1ccc(C(F)(F)F)cc1NC(=S)C2	22.3%	inactive	inactive	
CC1(CO)CCCC2(C)C1C(OC(=O)c1ccccc1)CC1C(=O)OCC12O (stereo not drawn)	-20.6%	inactive	inactive	
COC1OC(=O)C2=C1C1(C)CCCC(C)(C)C1CC2O (stereo not drawn)	-8.04%	inactive	inactive	
CC1(CCC(=O)O)C(=O)C=CC23CC4CC(OC4(C)C2O)C13 (stereo not drawn)	6.87%	inactive	inactive	
OC[C@H]1O[C@@H](OC(CCCCc2ccc(O)cc2)CCc2ccc(O)cc2)[C@H](O[C@@H]2OC[C@](O)(CO)[C@H]2O)[C@@H](O)[C@@H]1O (stereo partly drawn)	-24.4%	inactive	inactive	
CC(=O)OCCC(C)CCC1C(C)(O)CCC2C(C)(C)CCCC21C (stereo not drawn)	6.87%	inactive	inactive	
COC(=O)CCC(=O)OC[C@]1(C)CCC[C@@]2(C)C3CC[C@]4(C)C=CC3(CCC12)C4 (stereo partly drawn)	-8.4%	inactive	inactive	
COC(=O)/C=C/C12COC(C)(C)C1C(O)C(OC(C)=O)C1(C)C2CCC2(C)C(c3ccoc3)OC(=O)C3OC321 (stereo not drawn)	11.5%	inactive	inactive	
CCCC(=O)Nc1cccc(NC(=O)c2ccccc2Br)c1	-11.7%	inactive	inactive	
O=C(CCc1ccccc1)c1c(O)c([C@@H]2O[C@H](CO)[C@@H](O)[C@H](O)[C@H]2O)c(O)c([C@@H]2O[C@H](CO)[C@@H](O)[C@H](O)[C@H]2O)c1O	-1.53%	inactive	inactive	
CN1CCN(C(=O)c2ccc(Nc3nccc(-c4cccs4)n3)cc2Cl)CC1		inactive	inactive	30.1 µM (active)
CC(C)=CCC/C(C)=C/CO[C@@H]1O[C@H](CO[C@@H]2O[C@@H](CO)[C@H](O)[C@H]2O)[C@@H](O)[C@H](O)[C@H]1O	-29.5%	inactive	inactive	
CC(C)C1=CC2C(CC[C@]2(C)O)[C@](C)(O)CC1 (stereo partly drawn)	-6.25%	inactive	inactive	
C=C(C)[C@@H]1CC=C(COC(=O)NC(=O)c2ncn3c(=O)n(C)nnc23)CC1	10%	inactive	inactive	
C[C@H](NC(c1cccc2[nH]c(=O)c(=O)[nH]c12)P(=O)(O)O)c1ccc(Br)cc1 (stereo partly drawn)	-12.3%	inactive	inactive	
COC(=O)C1=COC(OC2OC(CO)C(O)C(O)C2O)C2C(C)CC(=O)C12O (stereo not drawn)	-4.46%	inactive	inactive	
CC(C)=CCC[C@](C)(O[C@@H]1O[C@H](CO)[C@@H](O)[C@H](O)[C@H]1O)[C@H]1CC[C@]2(C)[C@@H]1[C@H](O)CC1[C@@]3(C)CC[C@H](O)C(C)(C)C3[C@@H](O[C@@H]3O[C@H](CO)[C@@H](O)[C@H](O)[C@H]3O[C@@H]3OC[C@@H](O)[C@H](O)[C@H]3O)C[C@]12C (stereo partly drawn)	-15.3%	inactive	inactive	
CCc1cc(CN2CC(C(=O)O)C2)sc1-c1noc(-c2ccc(Oc3ccccc3)cc2)n1	-2.39%	inactive	inactive	
CC1=C2C(=O)C=C(CO[C@@H]3O[C@H](CO)[C@@H](O)[C@H](O)[C@H]3O)[C@@H]2[C@H]2OC(=O)[C@H](C)[C@@H]2[C@@H](O)C1	-7.63%	inactive	inactive	
CSCC1OC(n2cnc3c(N)ncnc32)C(O)C1O (stereo not drawn)	6.11%	inactive	inactive	
